# Source: PubChem
# The list is not random: actives were taken first. Their share in the collection is about 10%.
# PLK1 PBD block: inhibitors of human PLK1 polo-box domain binding | P53350 | Plk1 PBD binding of FITC phosphopeptide, fluorescence polarization | Potency, µM, for inactives: max response, negative = inhibition, usual class: inhibitors | actives 2.8% (n = 360,000) | AID 720504; further: potency means the concentration at half of the fitted maximal effect; series mostly up to about 57 µM; nearly all actives have a fitted effect of over 65% in size
# Mm-Cpn inhibitor: inhibitors of Methanococcus maripaludis chaperonin TRiC (MmCpn) | Potency, µM (series often up to 76.9 µM), for inactives: top-dose activity, negative = inhibition, usual class: inhibitors | actives 0.031% (n = 330,000) | AID 504842 | purified Mm-Cpn ATPase, ADP Transcreener TR-FRET; further: potency means the concentration at half of the fitted maximal effect; nearly all actives have a fitted effect of over 80% in size
#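 Measured: ADP formation by purified Mm-CPN. Conditions: 25 nM protein, 10 uM ATP, Tris pH 7.4 with Mg2+, K+ and DTT, 37°C for 30 min. Detection: Transcreener HTRF after 30 min at room temperature.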
# G9a block: blocks human histone lysine methyltransferase G9a; Q96KQ7; G9a H3K9 monomethylation, AlphaScreen, 2 h; Potency, µM (top dose mostly 102 µM), without a hit: top-dose activity, negative = inhibition, hits mostly inhibitors; actives 8.8% (n = 350,000); further: potency means the concentration at half of the fitted maximal effect; nearly all actives have a fitted effect of over 75% in size
# Target sequence (Q96KQ7 913-1193 limits assumed): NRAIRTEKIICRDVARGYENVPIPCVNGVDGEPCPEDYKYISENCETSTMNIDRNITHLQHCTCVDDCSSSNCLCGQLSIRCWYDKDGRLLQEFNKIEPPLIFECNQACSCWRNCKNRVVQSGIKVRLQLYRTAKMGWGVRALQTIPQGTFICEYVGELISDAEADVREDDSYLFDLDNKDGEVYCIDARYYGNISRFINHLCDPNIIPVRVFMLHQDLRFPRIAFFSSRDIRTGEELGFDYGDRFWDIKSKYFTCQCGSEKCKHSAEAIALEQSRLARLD
#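 G9a (20 nM) was preincubated 15 min with compound, then reacted 2 h at room temperature with 500 nM biotin-H3K9 peptide and 20 µM SAM. Monomethyl-H3K9 detected by AlphaScreen using anti-H3K9me1 antibody.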
# VDR inh: vitamin D3 receptor (human) inhibition; actives 0.93% (n = 400,000); VDR-SRC2-3 peptide fluorescence polarization, 2 h; Potency, µM, inactives show max response, negative = inhibition, usual class: inhibitors; P11473; further: potency means the concentration at half of the fitted maximal effect
# Target sequence (P11473 whole entry, looked up): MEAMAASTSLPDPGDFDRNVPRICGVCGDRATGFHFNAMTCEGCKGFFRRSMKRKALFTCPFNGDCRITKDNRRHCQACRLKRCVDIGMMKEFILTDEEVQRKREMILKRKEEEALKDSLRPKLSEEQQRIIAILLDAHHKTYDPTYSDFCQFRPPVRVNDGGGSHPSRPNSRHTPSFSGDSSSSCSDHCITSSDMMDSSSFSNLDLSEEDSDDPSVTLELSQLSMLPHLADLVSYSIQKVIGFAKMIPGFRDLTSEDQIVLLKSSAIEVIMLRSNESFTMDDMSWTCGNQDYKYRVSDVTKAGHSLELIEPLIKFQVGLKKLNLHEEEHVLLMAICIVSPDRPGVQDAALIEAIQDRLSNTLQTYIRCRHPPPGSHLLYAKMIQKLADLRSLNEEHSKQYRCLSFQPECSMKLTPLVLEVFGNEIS
#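 FP read-out; VDR + SRC2-3 coactivator peptide; 23 nl compound by pintool; 2 h RT incubation; reagents held at 4 deg C, protected from light.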
# Sfp PPTase inh: blocks B. subtilis Sfp PPTase activity. Q9F4F7. AID 1490. Potency, µM, without a hit: largest response in the series, negative = inhibition, most hits filed as inhibitors. actives 3.5% (n = 310,000). Biochemical Sfp PPTase activity, qHTS;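 further: the enzyme is Sfp with the accession as filed and its product quenches rhodamine fluorescence; potency means the concentration at half of the fitted maximal effect; 0% = enzyme reaction without inhibitor and -100% = no enzyme wells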
#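 Reaction rates are the 30-min fluorescence difference (ex 525, em 598 nm) in wells containing 15 nM Sfp, 5 uM rhodamine-CoA and 12.5 uM BHQ-2-YbbR at pH 7.6 with 10 mM MgCl2.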
# CCT chaperon mod: cytosolic chaperonin activity modulation. purified chaperonin ATPase assay, HTRF ADP detection, 30 min. activity change, % (test concentration not listed), hits read low. actives 0.3% (n = 360,000); in the data active means activity change below about -30%
#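 TRiC (40 or 20 nM final, by batch activity) in 30 mM Tris pH 7.4, 100 mM KCl, 5 mM MgCl2, 1 mM DTT was treated with compound at 76 uM single dose, then 10 uM ATP, 30 min at 37 °C. ADP was read by HTRF Transcreener.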
# * marks the source's active call; other numbers are inactive results; ? = inconclusive; . = not tested or not shown; ! = a repeat was not active; [ ] = another dose, or the depositor's remark. Unless noted, the call rests on the fitted dose curve; in most records, active means well fitted curve in the direction sought with a large enough effect; inconclusive means small, poorly fitted or top-dose-only effect, or another doubt; inactive means no such curve, though single readings can be large; an effect the other way counts as inactive or inconclusive. Unless noted, on the % scale 0 is the no-effect control and ±100 the full control effect.
SMILES,PLK1 PBD block,Mm-Cpn inhibitor,G9a block,VDR inh,Sfp PPTase inh,CCT chaperon mod
O=C(O)C1NCCc2ccccc21 (stereo not drawn),-3%,-3%,40µM*,0%,5%,0
CN(Cc1ccccc1)C(C(=O)NC1CCCCC1)c1ccc(Cl)cc1 (stereo not drawn),.,.,7%[59 µM],-8%,.,.
C=CCSc1ccccc1C(=O)Nc1ncn[nH]1,-13%,-4%,.,-9%,-5%,-1
Cc1cc(N2CCCCC2)nc2ccc(NC(=O)c3ccc(Br)o3)cc12,-7%,-2%,50µM*,24%,5%,-1
CCCCCCCCCCCCCCCC(=O)OC[C@@H](COP(=O)([O-])OCC[N+](C)(C)C)OC(=O)CCCCCCCCCCCCCCC,.,.,.,9%,4%,.
CNC(=S)N/N=C1\CC(c2ccccc2)Oc2ccccc21 (stereo not drawn),-7%,-8%,16%,-19%,30%,2
Nc1ccc(Br)c2c1C(=O)c1ccccc1C2=O,-27%,-4%,4%[0.0925 µM],-8%,50µM*,0
CCc1ccc(-n2c(=O)c3c4c(sc3n(CC(=O)NCCCOC)c2=O)CCC4)cc1,.,.,-3%[59 µM],-2%,.,.
CCOC(=O)COc1ccc2c(C)cc(=O)oc2c1C(=O)c1ccccc1,21µM*,3%,-44%,-7%,8%,1
CC(=O)c1ccc(S(=O)(=O)Nc2ccc(-c3ccc(N4CCCCC4)nn3)cc2)cc1,.,.,?,11%,.,.
Cc1cc(=O)oc2c(C)c(OCC(=O)NCC3CCC(C(=O)O)CC3)ccc12 (stereo not drawn),5%,3%,.,-1%,7%,1
CCOC(=O)c1c(C)oc2c1cc(O)c1ccccc12,-17%,-1%,-8%,7%,24%,-1
Cc1c(Br)c([N+](=O)[O-])nn1CC(=O)NCc1ccccc1,12µM*,-2%,-28%,?,7%,0
COc1cccc(Cn2c(=O)c(-c3cccc(C#N)c3)nc3cnc(N4CCOCC4)nc32)c1,.,.,8%[0.501 µM],3%,23%,.
O=C(COC(=O)C1CCC(=O)N1)Nc1ccccc1Br (stereo not drawn),21µM*,3%,-5%,22µM*,23%,1
CCS(=O)(=O)C1=NSC2=NC(=O)/C(=C\c3ccc(OC(=O)c4ccco4)cc3)C(=N)N21,?,4%,45µM*,?,-7%,-11
COc1ccc(S(=O)(=O)N(C(=O)c2ccncc2)c2ccc3oc(C)c(C(C)=O)c3c2)cc1,.,.,?,13%,.,.
CC(C)C(=O)Nc1ccc(NC(=O)c2ccccn2)cn1,-5%,-2%,25µM*,-2%,-24%,-1
CCCc1cc(=O)oc2c3c(ccc12)OCN(Cc1ccccc1OC)C3,.,.,-2%[59 µM],12%,.,.
COc1ccc(-c2noc(N3CCC(C(=O)N4CCN(c5cccc(OC)c5)CC4)CC3)n2)cc1,.,.,-10%[59 µM],8%,.,.
COC(=O)CCC(=O)Nc1cc(S(=O)(=O)Nc2ccc(Cl)cc2)ccc1N1CCOCC1,15µM*,-1%,?,-17%,-16%,-2
Cc1ccc(NC(=O)c2sc3ncn(Cc4cccc(F)c4)c(=O)c3c2C)c(Br)c1,.,.,-3%[59 µM],-2%,.,.
Nc1nc(SCC(=O)c2ccc([N+](=O)[O-])cc2)n[nH]1,?,-9%,7.9µM*,?,32µM*,-2
CC(=O)c1ccc(S(=O)(=O)Nc2ccc(-c3cn4c(C)csc4n3)cc2)cc1,.,.,?,25µM*,.,.
Cc1nn(C)c(C)c1NC(=O)CCl,-11%,0%,45µM*,3%,7%,0
SMILES,PLK1 PBD block,Mm-Cpn inhibitor,G9a block,VDR inh,Sfp PPTase inh,CCT chaperon mod
COC(=O)Cn1c2ccc(F)cc2c2nc(C)sc21,?,2%,45µM*,79µM*,-24%,-1
O=C(Nc1nc(-c2ccc(Cl)s2)cs1)c1ccco1,-12%,-12%,40µM*,-14%,-4%,-1
CCOC(=O)c1cc(-c2ccc(C)cc2)n(CCC(=O)Nc2nc3c(C)cccc3s2)c1C,.,.,?,-9%,.,.
COc1ccc(-c2nc(CNC(=O)Nc3ccccc3)c(C)o2)cc1,.,.,13%[59 µM],0%,.,.
COC(=O)c1c(NC(=O)/C=C/C(=O)O)sc(Cc2ccccc2)c1C,-19%,2%,5%[59 µM],?,0%,-2
COc1ccc(NC(=O)C2C3CCC(C3)C2C(=O)O)cc1OC (stereo not drawn),-2%,-1%,-32%[12.7 µM],3%,6%,0
CN(C)c1ncc2ncc(=O)n(Cc3cccs3)c2n1,.,.,14%[12.7 µM],-14%,1%,.
CC1Cc2cc(/C(O)=C3/C(=O)C(=O)N(CCCn4ccnc4)C3c3ccncc3)ccc2O1 (stereo not drawn),0%,-1%,.,3%,-1%,-4
COc1ccc(C(C#N)=C2C=CC(=NO)C=C2)cc1,27µM*,-3%,2.2µM*,?,25µM*,0
CCN1CCN(CC(=O)Nc2cc3c(cc2C(C)=O)OCO3)CC1,-6%,1%,3.5µM*,-11%,?,1
O=C(NCc1ccc(F)cc1)c1cccc2c1C(=O)N(Cc1cccnc1)C2,27µM*,-1%,-27%,-4%,-3%,-1
Nc1c(-c2cccc([N+](=O)[O-])c2)nc2ccccn12,-2%,-4%,79µM*,6%,-17%,1
Cn1nc(C(=O)N2CCN(c3ccccc3)CC2)c2c1-c1ccccc1SC2,.,.,16µM*,13%,.,.
COc1cc(/C=C2\SC(=O)N(c3cccc(Cl)c3)C2=O)cc([N+](=O)[O-])c1O,?,-1%,.,-8%,-8%,1
CCN1CCN(CC(=O)N/N=C/c2ccc(F)cc2F)CC1,4%,3%,2.8µM*,-11%,-28%,-2
O=c1c2sc3ccccc3c2n(Cc2cccc(Cl)c2)c(=O)n1Cc1ccc(F)cc1,.,.,-9%[59 µM],-17%,.,.
O=C(Nc1ccc(N2CCCCC2)cc1)c1ccc2ccccc2n1,-9%,-1%,28µM*,-17%,?,-3
